The values below come from PubChem BioAssay (EPA / NIEHS).

A word on the AC50: it is the concentration at which the activity in the assay is half-maximal.

Activity calls are given as the source filed them. Rule for the calls: active = hit-call score of the fitted dose curve at least 0.9, where 1 is the maximum; inactive = score below 0.9.

The assay deals with Heat shock factor protein 1 (Homo sapiens) (UniProt Q00613). The assay can be described thus: ATG_HSE_CIS: Attagene CIS-FACTORIAL HepG2 Assay for human Heat Shock Transcription Factor 1 (HSE) (AID 2282953). As to conditions: HepG2 HSE cis-reporter, Attagene RNA transcription; actives raise or lower the signal. As to the method: ATG_CIS is a cell-based, multiplexed-readout assay that uses HepG2, a human liver cell line, with measurements taken at 24 hours after chemical dosing in a 24-well plate.ATG_HSE_CIS is one of 52 assay component(s) measured or calculated from the ATG_CIS assay. It is designed to make measurements of mRNA induction, a form of inducible reporter, as detected with fluorescence intensity signals by Reverse transcription polymerase chain reaction (RT-PCR) and Capillary electrophoresis technology.Data from the assay component ATG_HSE_CIS was analyzed into 1 assay endpoint. This assay endpoint, ATG_HSE_CIS, was analyzed with bidirectional fitting relative to DMSO as the negative control and baseline of activity. Using a type of inducible reporter, measures of mRNA for gain or loss-of-signal activity can be used to understand the reporter gene at the transcription factor-level as they relate to the gene HSF1. Furthermore, this assay endpoint can be referred to as a primary readout, because this assay has produced multiple assay endpoints where this one serves a reporter gene function. To generalize the intended target to other relatable targets, this assay endpoint is annotated to the dna binding intended target family, where the subfamily is heat shock protein.
Heat shock factor protein 1 (Homo sapiens), sequence (Q00613 whole entry, looked up): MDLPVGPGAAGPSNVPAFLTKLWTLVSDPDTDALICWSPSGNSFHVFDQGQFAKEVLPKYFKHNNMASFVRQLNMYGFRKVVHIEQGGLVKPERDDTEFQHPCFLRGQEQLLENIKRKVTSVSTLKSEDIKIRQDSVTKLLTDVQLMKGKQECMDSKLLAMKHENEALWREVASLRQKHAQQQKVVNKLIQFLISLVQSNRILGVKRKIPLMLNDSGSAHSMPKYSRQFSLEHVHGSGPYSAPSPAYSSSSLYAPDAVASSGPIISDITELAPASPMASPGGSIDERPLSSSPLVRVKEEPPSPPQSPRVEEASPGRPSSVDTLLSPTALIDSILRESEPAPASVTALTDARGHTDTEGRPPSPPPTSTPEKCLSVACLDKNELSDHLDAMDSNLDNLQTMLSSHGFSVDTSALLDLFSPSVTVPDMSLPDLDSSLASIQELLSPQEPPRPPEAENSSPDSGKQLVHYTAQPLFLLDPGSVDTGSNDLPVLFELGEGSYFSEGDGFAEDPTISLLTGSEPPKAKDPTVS
Human liver HepG2 cells are transiently transfected with multiple reporter transcription units (MRTUs) in 6-well plates using FuGene 6 reagent (Roche; 3 ml FuGene/1 mg DNA). The MRTU constructs are regulated by a cis-regulating element (promoter). […] A major difference between the CIS and TRANS system is that in CIS activities of endogenous TFs are measured, whereas the TRANS assay evaluates changes in activities of exogenous, chimeric NR-Gal4 proteins. […] At the end of 24 hour incubation, total RNA was isolated using TriZol reagent (Invitrogen). The isolated RNA is then reverse-transcribed using oligo(dT) primer and Mo-MLV reverse transcriptase (Invitrogen) with DNAse I (Ambion) treatment for 30 min. The one-tenth of the produced cDNA was amplified by PCR using Taq DNA polymerase (Invitrogen) and two reporter sequence-specific primers. The PCR products were fluorescently labeled by primer extension with 6-arboxyfluorescein (6-FAM) 5'-labeled reporter sequence-specific primer (2 min at 95 C, 20 s at 68 C and 10 min at 72 C) and these products were digested with 5U of HpaI (New England Biolabs) for 2h at 37 C. The fragments were purified using Qiaquick PCR columns (Qiagen), analyzed on an ABI 3130xL genetic analyzer (Applied Biosystems) with peak positions identified by using a set of X-rhodamine (ROX)-labeled MapMarker1000 molecular weight standards (BioVentures). The raw capillary electrophoresis data was processed using Attagraph software (Attagene).
Consider `O=C(O)CCCCCCCCC(=O)O`, for which the compound was classed as inactive. For `CCCCC(CC)COC(=O)c1ccc(O)cc1` (stereo not given), the compound was classed as inactive.

For the compound `CC=CC=CCOC(=O)C(C)C`, the result was inactive. As to `CCCCCCCCCCCCN1CCCCCC1=O`, the AC50 was 15.8 µM (active). On to `CCCCCCC(C)(C)S`, for which the compound was called inactive. On to `CCOCCOCCOCC`, for which the outcome was inactive. With `O=Cc1ccccc1S(=O)(=O)O`, the result was inactive.

For `CC1(C)O[C@@H]2[C@@H](CO[C@@]3(COS(N)(=O)=O)OC(C)(C)O[C@@H]23)O1`, the result was inactive. As to `COc1ccc(CCO)cc1`, the outcome was inactive. With `C=Cc1ccncc1`, the AC50 was 75.8 µM (active).

For `CC(=O)O[C@@H]1CC2CCC1(C)C2(C)C` (stereo not given in full), the compound was classed as inactive. For the compound `C=COCCOCCOC=C`, the outcome was inactive. `CC(CN=Cc1ccccc1O)N=Cc1ccccc1O` (stereo not given): the call was inactive. With `CC(C)CCOC(=O)c1ccccc1`, the compound was classed as inactive. As for `CC(Oc1cc(Cl)ccc1Cl)C(=O)O` (stereo not given), the compound was classed as inactive. In the case of `C[N+](C)(C)CCCCCC[N+](C)(C)C`, the result was inactive. Consider `COCCOCCOCCO`, for which the result was inactive. As for `CCCCCCCCCC(C)C=O` (stereo not given), the compound was classed as inactive. Consider `N#Cc1cscn1`, for which the outcome was inactive.

On to `C=C1CC[C@H](O)C/C1=C/C=C1\CCC[C@]2(C)[C@@H]([C@H](C)/C=C/[C@H](C)C(C)C)CC[C@@H]12`, for which the result was inactive.

With `C=C(C)[C@H]1CC=C(C)C(=O)C1`, the compound was called inactive. As for `CC1=C(Br)C(=O)C(Br)=C/C1=C(/c1ccccc1S(=O)(=O)O)c1cc(Br)c(O)c(Br)c1C`, the call was inactive. On to `Nc1ccc2cc(S(=O)(=O)O)cc(O)c2c1N=Nc1ccccc1C(F)(F)F`, for which the outcome was inactive. As to `COc1ccc(CCC(C)=O)cc1`, the result was inactive.

As to `CCCCC(CC)C(=O)OC(C)C` (stereo not given), the compound was classed as inactive. For `[O-]n1ccccc1=S.[O-]n1ccccc1=S.[Zn+2]`, the AC50 is 0.937 µM (active). On to `O=CN1CCOCC1`, for which the call was inactive. As for `Cc1ncc([N+](=O)[O-])n1CCO`, the outcome was inactive.

For the compound `C=CCN(CC=C)CC=C`, the outcome was inactive. As for `CCCCCCC(CO)CCCC` (stereo not given), the compound was called inactive.

For `C=CC(C)(O)CCC=C(C)C` (stereo not given), the compound was called inactive.

With `C=Cc1ccc(C(C)(C)C)cc1`, the call was inactive.

Consider `NC1CCCCC1N` (stereo not given), for which the outcome was inactive.

Take `CN(C)c1ccncc1`: the result was inactive. In the case of `Cc1ccc(S(=O)(=O)Oc2ccc(N=Nc3ccc(-c4ccc(N=Nc5c(O)ccc6cc(S(=O)(=O)O)cc(S(=O)(=O)O)c56)c(C)c4)cc3C)cc2)cc1`, the call was inactive. Still for that read-out and setting: as for `OCCc1ccccc1`, the entry is “inactive”; as for `CCCCCC(C)=O`, “inactive”. With `CCCCN(CCCC)C(=O)N(CCCC)CCCC`, the AC50 was 52.2 µM (active). `O=P(O)(O)O`: the outcome was inactive.

`COc1cc([C@@H]2c3cc4c(cc3[C@@H](O[C@@H]3O[C@@H]5CO[C@@H](C)O[C@H]5[C@H](O)[C@H]3O)[C@H]3COC(=O)[C@H]23)OCO4)cc(OC)c1O`: the compound was classed as inactive.
